Source: PubChem (National Center for Advancing Translational Sciences (NCATS))
Hits are enriched below; roughly 21% of the tested compounds scored in any of these assays.
Shiga toxin inh: inhibitors of Shiga toxin in Vero cells; inhibition, % at 38.7 µM; Vero cells, Shiga toxin protein synthesis inhibition reporter; hit rate 9.2% among 290,000; AID 2315; in the data active means inhibition mostly above about 28%, no sharp cut-off; inactive means mostly below about 43%; further: 0% is about no effect
Pf growth 48h: P. falciparum growth inhibition at 48 hours (one generation). P. falciparum luciferase growth in erythrocytes, 48 h. Potency, µM (titrated, usually from 28.7 µM), inactives show at the highest dose activity change, negative = inhibition, usual class: inhibitors. hit rate 5.9% among 310,000; further: potency means the concentration at half of the fitted maximal effect; on the % scale 0 is the no-effect control and ±100 the full control effect
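Luciferase-expressing parasites in RBCs, 2% Hct / 0.1% parasitemia final; RPMI 1640 + 0.5% Albumax; 37 C, 5% CO2, one generation; luminescence read-out, lower signal = inhibition.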
Pf growth 96h: inhibits malaria parasite growth, 96 h; AID 504834; P. falciparum luciferase reporter growth, 96 h; hit rate 6.9% among 320,000; Potency, µM (doses to about 28.7 µM), for the others: at the top dose activity change, negative = inhibition, actives largely listed as inhibitors; further: potency means the concentration at half of the fitted maximal effect; on the % scale 0 is the no-effect control and ±100 the full control effect
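Parasite growth measured via integrated firefly luciferase reporter in P. falciparum. Infected erythrocytes at 2% hematocrit, 0.05% parasitemia final were treated 96 hours at 37 C under 5% CO2, and luminescence was read.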
CHX counter: affects cycloheximide protein synthesis inhibition readout, counter-screen | hit rate 12% among 300,000 | AID 2314 | cell reporter, cycloheximide protein synthesis inhibition counterscreen | max response, %; in the data active means max response mostly above about 13%, no sharp cut-off; inactive means mostly below about 14%; further: read at 38.3 µM for the half of the compounds with a filed dose; 0% is about no effect
An asterisk follows results filed as active; ? = inconclusive; · = no result given; + = active, no number; [ ] = dose if it differs, or a comment. Unless noted, the call rests on the fitted dose curve; in most records, active means well fitted inhibition curve with a large enough effect; inconclusive means small, poorly fitted or top-dose-only effect, or another doubt; inactive means no such curve, though single readings can be large or run the other way.

SMILES | Shiga toxin inh | Pf growth 48h | Pf growth 96h | CHX counter
CCOc1nc(C)cc(C)c1S(=O)(=O)c1cccc(Cl)c1 | 2 | ? | 0% | 3
CCc1ccc(CNC(=O)CCS(=O)(=O)Cc2ccc(C)cc2)cc1 | -10 | 5% | 25% | -9
C#CCCCCCCC#CCN(C)C | -5 | 9% | -14% | -4
COc1ccc(C(=O)/C=C/C(=O)N(CC(=O)NC2CCCCC2)CC2CCCO2)c(O)c1 (stereo not drawn) | -14 | ? | -14% | -7
Cc1ccc(C(=O)Nc2ccsc2C(=O)O)cc1 | 52* | 103% | 212% | 39*
CC(C)(C)C(=O)/C=c1\[nH]c(=O)/c(=C\c2ccc(C#N)cc2)s1 | -3 | · | -104% | -3
Cc1ccc(SCC(=O)N2CCCC2)cc1 | 124* | 70% | 12% | 23*
O=C(CN1C(=O)S/C(=C\c2ccccc2)C1=O)NNC(=O)c1ccccc1O | 4 | 6% | 13% | -3
CCCCCn1c(=O)[nH]c2cc(C(=O)NCCCN3CCCCC3)ccc2c1=O | -11 | 9.3µM* | · | -1
CCOC(=O)C1(Cc2cccc(OC)c2)CCCN(C(=O)c2cc(CC(C)C)[nH]n2)C1 (stereo not drawn) | 87* | -22% | ? | 53*
O=C(CSc1nnc(CNC(=O)c2ccco2)o1)Nc1ccc(Cl)cc1 | -6 | 21% | 10µM* | -4
CCN1CCCC1CNC(=O)c1ccc2c(c1)NC(=O)/C(=C\c1ccc(OC)c(OC)c1)S2 (stereo not drawn) | 0 | 4.7µM* | ? | 9
COc1ccc(-c2[nH]c(-c3ccccc3)nc2SCC(=O)NC2CCCC2)cc1 | -16 | -29% | 12µM* | -3
NC(=O)c1ccccc1NC(=O)c1cc(S(=O)(=O)N2CCCCC2)ccc1N1CCOCC1 | · | 13µM* | 6.6µM* | ·
Cc1cc(OCc2cc(C(=O)N(C)C3CCOC3)no2)cc(C)c1Cl (stereo not drawn) | 78* | 6% | 70% | 49*
CCC1CCCCN1C(=O)COc1ccc(F)cc1 (stereo not drawn) | -8 | 1% | 116% | 1
COC(=O)c1ccc(Cn2nnc3c(=O)[nH]c(C4CCN(S(=O)(=O)c5ccc(F)cc5)CC4)nc32)cc1 | 5 | ? | ? | -9
O=c1c2c3c(sc2nc2n1CCC2)CCC3 | -11 | 20% | 0.33µM* | -3
COc1ccc(S(=O)(=O)N(CC(=O)NC2CCCC2)c2ccccc2OC)cc1 | -36 | ? | 12µM* | -3
CCOc1ccc(-c2csc(NC(=O)CSCC(=O)O)n2)c2ccccc12 | -5 | 17% | 10% | 6
COc1ccc(-c2noc(CN(C)Cc3ccc(C)o3)n2)cc1 | 35* | 17% | 3% | 11*
N#Cc1ccc(N2Cc3ccccc3C2=NC(=O)c2cccnc2Cl)cc1 | + | 63% | 32% | 25*
CCOc1ccccc1CNC(=O)C1CCCN(c2nn3c(=O)cc(C)nc3s2)C1 (stereo not drawn) | -7 | ? | 15µM* | -7
Cc1cc(OCC(=O)NC(Cc2ccc(Cl)cc2)C(=O)O)c2c(C)c(C)c(=O)oc2c1 (stereo not drawn) | -1 | -6% | 6% | 1
Cc1ccccc1S(=O)(=O)Cc1ccc(C(=O)N(C)C2CCCCC2)o1 | 9 | 0% | ? | 6
SMILES | Shiga toxin inh | Pf growth 48h | Pf growth 96h | CHX counter
CC(C)(C)c1csc(NC(=O)c2ccccc2O)n1 | 39* | -3% | 17% | 32*
COc1cccc(OCC(O)CN2C(C)CCCC2C)c1 (stereo not drawn) | -17 | 20% | -5% | -3
O=C(CCCCCN1C(=O)CCC1=O)Nc1ccc(Br)cc1F | 18 | 19% | 1µM* | -2
COc1ccc2cc(C(=O)N3CCCC(Nc4ccc(F)cc4)C3)n(C)c2c1 (stereo not drawn) | -18 | -4% | 5.9µM* | -4
CCc1c(C)nc(SCC(=O)c2cccs2)c(C#N)c1C | 40 | · | 121% | 39*
CC([NH2+][O-])C(C)(C)NO (stereo not drawn) | -13 | 10% | 0% | -2
CNC(=S)N(Cc1cccs1)Cc1cc2ccc(OC)cc2[nH]c1=O | -11 | ? | ? | -3
O=C(Nc1ccc2c(c1)oc1ccccc12)c1ccncc1 | 67* | 30% | ? | 51*
COc1ccc(-c2cn3cccnc3n2)cc1NS(=O)(=O)c1ccccc1 | 34 | ? | -3% | -1
CC(C)CNC(=O)c1ccccc1SCC(=O)NC12CC3CC(CC(C3)C1)C2 | -6 | ? | ? | 0
CCOC(=O)c1c(S(=O)(=O)N2CCN(Cc3ccccc3)CC2)c(C)n(C)c1C | -8 | -14% | ? | 7
Cc1c(/C(O)=C2/C(=O)C(=O)N(Cc3cccnc3)C2c2ccccn2)cnn1-c1ccccc1 (stereo not drawn) | 64 | 116% | ? | 34*
COc1ccccc1CNC(=O)CSc1nc(-c2ccccc2)cn1N | 17 | 0% | · | 6
C/C(N)=C(/C#N)C(=O)CSc1nnc(Nc2c(C)cccc2C)s1 | 40 | ? | 12µM* | -1
O=C(CN1CCN(c2cnn(-c3ccccc3)c(=O)c2Cl)CC1)NC1CCS(=O)(=O)C1 (stereo not drawn) | · | 25% | 25% | ·
COc1ccc(-c2cc(C3C4C=CCC(C)C4C(=O)N3Cc3ccccc3)ccc2F)cc1OC (stereo not drawn) | 63* | · | · | 51*
COC(=O)c1ccccc1NC(=S)NC(NC(=O)c1ccco1)C(Cl)(Cl)Cl (stereo not drawn) | -2 | 36% | 102% | 18
Fc1ccc(OCc2nc(-c3cccs3)no2)cc1 | 110* | 107% | 20% | 41*
CC(C)(C)NC(=O)C1CCN(C(=O)c2ccco2)CC1 | -3 | 12% | -5% | -8
Cc1cc(/C=N/n2cnnc2)c(C)n1-c1ccc(OCc2ccccc2F)cc1 | 25 | ? | 18% | 26*
Cn1cc(S(=O)(=O)NC2CCCCC2)c(=O)n(C)c1=O | · | 10% | 7% | ·
Cc1ccc(C(=O)c2cnc3ccccc3c2-c2ccccc2)cc1 | -22 | 13µM* | 10µM* | -2
CCCCN(C)CCNC(=O)CCn1nc(-c2ccc(C)cc2)ccc1=O | -3 | 10% | 3% | -3
COc1cnc(SC(C)C)[nH]c1=O | -2 | 15% | 13% | -2
Cc1ccc(S(=O)(=O)Nc2cc(S(=O)(=O)N3CCOCC3)ccc2NCC2CCCO2)cc1 (stereo not drawn) | · | -25% | -24% | ·
SMILES | Shiga toxin inh | Pf growth 48h | Pf growth 96h | CHX counter
CCCc1ccc(-c2ccc(C(=O)O)cc2)nc1 | 65* | 183% | 0% | 26*
Cc1ccc(NC(=O)c2cccc(OC(F)F)c2)c(OC(F)F)c1 | 17 | 23% | 54% | 16
COc1ccc2oc(C(=O)Nc3nc(-c4ccccn4)cs3)c(C)c2c1 | · | ? | 6.6µM* | ·
Cc1cc(C)c(NC(=O)CCCSc2nnc(N)s2)c(C)c1 | -4 | -21% | ? | -6
c1ccc2c(c1)C(=Nn1cnnc1)c1ccccc1-2 | 20 | 3% | 12µM* | -1
Cc1c(C)c(C)c(C(=O)c2ccc(NC(=O)c3ccccc3C(=O)O)cc2)c(C)c1C | -3 | · | 7% | 4
CN(C)CCP(=O)(c1ccccc1)c1ccccc1 | -8 | 1% | 26% | -2
O=C(CCCCN1CCCCC1)c1ccc2c(c1)Cc1ccccc1-2 | -16 | 5.2µM* | 13% | -1
